Assay [1] is described as follows: reducers of endogenous Her2 protein level, primary screen, SKBR3 breast tumor cells, AlphaScreen, ATP viability (AID 461;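 active = Her2 level under about 52% in both replicate screens, with viability over 70% of control, limit read from the data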;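 for Her2 level: lower value means less Her2 protein in the cells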;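 for viability: percent of carrier control wells set as 100% viability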). The following applies: 18-24 h, measured here: SKBR3 viability, ATP luminescence, at 10 µM.
Assay [2] addresses Receptor tyrosine-protein kinase erbB-2 (Homo sapiens) (UniProt P04626). The description is as above. The following applies: 18-24 h, at 10 µM, stronger effect = lower value.
Assay [3] in a line: SK-BR-3 cell growth inhibitors, pilot screen, 24 h, human (AID 572).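 Note: compound exposure lasted between 18 and 24 h rather than exactly 24 h; 100% = carrier-treated control wells.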 Conditions: SK-BR-3 viability, CellTiter-Glo luminescence, at 10 µM, stronger effect = lower value. For orientation: ATP-based viability assays read luminescence as a measure of living cells.
Assay [4] in a line: HUVEC growth inhibition – cell-based, human, primary screen (AID 575;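 active = viability at or below 30% in both replicate assays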;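 note: 100% = median of untreated cell wells with 0.1% DMSO on each plate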). Conditions: HUVEC proliferation, CellTiter-Glo luminescence, 72 h; at 10 µM; stronger effect = lower value.
Assay [5] can be described thus: growth inhibitors of H69AR lung tumor, primary screen, human, duplicate replicates (AID 580;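 active = viability at or under a set limit in both replicates, limit being median viability minus 3 SD, cut at about 48% in these data, passing the limit was not always enough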;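 note: 100% = mean luminescence of untreated wells and 0% = no signal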). The following applies: H69AR lung tumor cells viability, ATP luminescence, 72 h; at 10 µM; stronger effect = lower value.
A short description of assay [6]: reversal of MRP1-mediated doxorubicin resistance, pilot screen, H69AR cells, doxorubicin co-treatment (AID 601;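 active = viability loss from added drug above about 55%, and viability with drug at most 40%, in both replicates, limit read from the data, passing the limit was not always enough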). Conditions: CellTiter-Glo, 72 h, at 10 µM; for differential viability (reversal): stronger effect = higher value.
Assay [7] can be described thus: 384-well plate pilot, post-Golgi transport modulator project, inhibition of yeast transport mutant growth (AID 636; in the data active = inhibition above about 31%). Conditions: absorbance 615 nm, about 18 h, stronger effect = higher value.
The nature of assay [8]: growth suppression of yeast trafficking mutant, preliminary HTS, modulators of trafficking downstream of Golgi apparatus project, 1536-format plate, OD 615 nm (AID 637; in the data active = inhibition above about 30%). The following applies: yeast transport mutant growth, absorbance 615 nm, 18 h; stronger effect = higher value.
Assay [9] can be described thus: OD615 S. cerevisiae growth inhibition, permissive medium, pilot counter-assay, permissive growth control for S. cerevisiae lifespan shortening project (AID 705;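 active = growth inhibition above 25% in both replicates, a cutoff set 3 SD above the mean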). The following applies: OD615, 24 h, at 10 µM, stronger effect = higher value.
The nature of assay [10]: Restrictive medium S. cerevisiae growth inhibition, OD615, pilot screen of yeast lifespan reduction project, restrictive growth control (AID 706;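 active = growth inhibition above a set limit, 3 SD over mean compound inhibition, in both replicates, cut at about 43% in these data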;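 note: modified DeaD lifespan yeast strain shifted to restrictive glucose medium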). Conditions: OD615, 48 h, at 10 µM, stronger effect = higher value.
Assay [11] is described as follows: viability gain of MRP-1-high H69AR cells under doxorubicin, pilot screen, MRP-1 activator project, CellTiter-Glo, duplicate (AID 807;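 active = viability increase at or above a cutoff of the median across tested compounds plus 3 SD, cut at about 8.5% in these data, passing the limit was not always enough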;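 note: compound pretreatment 18-22 h then 72 h combined with doxorubicin; 0% = doxorubicin alone and 100% = vehicle without doxorubicin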). Conditions: H69AR viability with doxorubicin, CellTiter-Glo luminescence; at 10 µM; stronger effect = higher value.
The nature of assay [12]: growth suppression of beta-catenin knockout HCT116, pilot screen, human colon tumor cells (AID 823;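 active = cell viability at or below a set limit in both duplicate runs, the limit being the all-compound median minus 4 SD, cut at about 23% in these data, passing the limit was not always enough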;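 note: 0% = wells killed by 20 µM Hyamine and 100% = untreated DMSO cell wells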). Conditions: CellTiter-Glo, 60 h, at 10 µM, stronger effect = lower value.
The nature of assay [13]: growth suppression of PTEN-deleted HCT116, pilot screen, cell-based, HCT116 clonal line, CellTiter-Glo (AID 824;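 active = viability at or below 27.92% in each of two runs, the all-compound median minus 4 SD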;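 note: 0% = 20 µM Hyamine control and 100% = vehicle cell control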). The following applies: 60 h, at 10 µM, stronger effect = lower value.
Assay [14] in a line: inhibitors of the yeast RAM network, pilot screen, dse1pr::URA3 reporter, 5-FOA selection (AID 869;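 active = inhibition over a set limit, the all-compound mean plus 3 SD, in both replicate runs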;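 note: 0% = DMSO wells with no growth and 100% = 10 µM 1-NA-PP1 with full growth; RAM network block rescues cells from 5-FOA so hits raise OD615 growth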). The following applies: S. cerevisiae dse1pr::URA3 5-FOA growth, OD615, 2 d; at 10 µM; stronger effect = higher value; strain carries analog-sensitive mutant Cbk1 kinase.
A short description of assay [15]: RAM signaling pathway blockade in yeast – S. cerevisiae, Pdr1DBD-CYC8 efflux-inhibited sensitized strain, primary screen (AID 1298;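 active = RAM network inhibition above 8.4% in each of two replicates, 3 SD over the compound average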;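 note: 0% = DMSO untreated cells without growth and 100% = 10 µM 1-NA-PP1 full growth; higher means more yeast growth rescued from 5-FOA killing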). The following applies: S. cerevisiae cbk1-as DSE1-URA3 strain, 5-FOA growth OD615, 2 d; at 50 µM; stronger effect = higher value.
Setting [16] is: H69AR cells + 2 uM doxorubicin, measured here: viability with 2 uM doxorubicin, stronger effect = lower value.
The mark [17] stands for this setting: H69AR cells, compound alone cytotoxicity.

The structures appear in SMILES notation. Results filed as inconclusive are left out. Calls of active or inactive are those of the source.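 Rule for the calls, unless noted: active = viability at or below 10% of carrier control in both of two separate runs; inconclusive = viability at or below 10% in only one of the two runs; inactive = the rest.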

By viability is commonly meant a read-out of living cells in per cent, often relative to untreated cells. A word on the inhibition: it is the relative decrease from the control value, in per cent.

Sequence of Receptor tyrosine-protein kinase erbB-2 (Homo sapiens) (P04626 whole entry, looked up): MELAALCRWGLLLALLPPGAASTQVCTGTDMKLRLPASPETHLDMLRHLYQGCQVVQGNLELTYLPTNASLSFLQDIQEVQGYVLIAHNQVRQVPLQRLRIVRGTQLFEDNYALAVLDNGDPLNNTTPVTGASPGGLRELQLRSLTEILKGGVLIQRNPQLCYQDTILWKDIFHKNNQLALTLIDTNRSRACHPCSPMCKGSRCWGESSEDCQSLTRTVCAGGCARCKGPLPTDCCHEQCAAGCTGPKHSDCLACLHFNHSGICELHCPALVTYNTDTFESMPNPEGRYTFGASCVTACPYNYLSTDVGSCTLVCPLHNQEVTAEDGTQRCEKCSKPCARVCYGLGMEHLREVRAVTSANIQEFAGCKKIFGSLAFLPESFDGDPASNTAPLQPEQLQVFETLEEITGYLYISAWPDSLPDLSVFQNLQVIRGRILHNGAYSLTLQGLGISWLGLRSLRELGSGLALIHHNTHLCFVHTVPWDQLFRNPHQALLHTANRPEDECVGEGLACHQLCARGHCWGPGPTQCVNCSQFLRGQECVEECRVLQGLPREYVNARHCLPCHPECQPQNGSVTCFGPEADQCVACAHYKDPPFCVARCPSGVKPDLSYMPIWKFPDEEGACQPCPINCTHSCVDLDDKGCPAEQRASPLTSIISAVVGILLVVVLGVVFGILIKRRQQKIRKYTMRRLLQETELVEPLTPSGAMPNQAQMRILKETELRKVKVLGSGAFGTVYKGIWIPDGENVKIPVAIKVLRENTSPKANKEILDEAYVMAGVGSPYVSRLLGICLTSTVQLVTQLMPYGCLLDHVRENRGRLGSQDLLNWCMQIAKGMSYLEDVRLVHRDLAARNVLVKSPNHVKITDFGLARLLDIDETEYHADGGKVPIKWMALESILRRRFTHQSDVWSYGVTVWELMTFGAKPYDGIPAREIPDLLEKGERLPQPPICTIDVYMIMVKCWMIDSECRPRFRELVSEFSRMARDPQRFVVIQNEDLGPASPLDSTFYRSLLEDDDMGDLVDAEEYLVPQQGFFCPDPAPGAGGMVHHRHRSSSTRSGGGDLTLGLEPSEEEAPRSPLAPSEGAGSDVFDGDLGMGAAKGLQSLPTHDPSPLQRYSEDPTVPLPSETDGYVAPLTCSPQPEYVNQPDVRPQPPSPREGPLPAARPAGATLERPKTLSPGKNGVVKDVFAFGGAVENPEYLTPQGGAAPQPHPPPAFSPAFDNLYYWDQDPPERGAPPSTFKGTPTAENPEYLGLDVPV

Turning to `CCOc1ccccc1N1Cc2cc(C)c(C)cc2C1`, the viability was 92.5% in assay [1]; 92.5% (inactive) in [3]; 90.4% (inactive) in [4]; 88.1% (inactive) in assay [5]; 97.7% in [6] (setting [16]); 88.1% in [6] (setting [17]). The viability was 63.6% (inactive) in assay [12] and 59.3% (inactive) in assay [13]. Besides, in assay [2], the Her2 level is 104% (inactive). Moreover, in [6] (H69AR cells + 2 uM doxorubicin), the differential viability (reversal) was -9.66% (inactive). The results for the inhibition in [7], in assay [8] and in [14] were -6.27% (inactive), -0.83% (inactive) and 2.19% (inactive), respectively. Further, the growth inhibition in assay [9] was -16.8% (inactive); in [10], -12.1% (inactive). In assay [11], the viability increase was -2.58% (inactive). Besides, the RAM network inhibition in [15] was 2.05% (inactive).
As for `CCOC(=O)C(CC)(CCC(=O)O)c1csc(N)n1` (stereo not given), the viability is 99% in [1]; 99% (inactive) in assay [3]; 101% (inactive) in [4]; 102% (inactive) in assay [5]; 94.2% in assay [6] (setting [16]); 102% in [6] (setting [17]). Moreover, the viability in assay [12] was 96.8% (inactive); in assay [13], 98.3% (inactive). The Her2 level in assay [2] is 98.5% (inactive). In assay [6] (H69AR cells + 2 uM doxorubicin), the differential viability (reversal) is 7.83% (inactive). Besides, the inhibition is -8.4% (inactive) in [7], -2.74% (inactive) in [8] and 0.94% (inactive) in assay [14]. Moreover, the figures for the growth inhibition in [9] and in [10] were -4.72% (inactive) and -9.94% (inactive), respectively. In assay [11], the viability increase was -1.31% (inactive). Also, the RAM network inhibition in assay [15] is -1.93% (inactive).
With `Cc1cc(NC(=O)CSc2nc3c(c(=O)n2Cc2ccccc2)SC(C)C3)no1` (stereo not given), the viability is 104% in assay [1]; 104% (inactive) in assay [3]; 74.5% (inactive) in assay [4]; 92.1% (inactive) in assay [5]; 76.3% in assay [6] (setting [16]); 92.1% in assay [6] (setting [17]). Besides, the viability in assay [12] was 100% (inactive); in [13], 92.4% (inactive). Also, the Her2 level in assay [2] was 106% (inactive). In assay [6] (H69AR cells + 2 uM doxorubicin), the differential viability (reversal) is 15.8% (inactive). In addition, the inhibition in assay [7] was -3.33% (inactive); in assay [8], -1.83% (inactive); in assay [14] it was 2.35% (inactive). Moreover, the growth inhibition is -2.67% (inactive) in assay [9] and -0.455% (inactive) in assay [10]. Further, the viability increase in assay [11] is -2.6% (inactive). Also, the RAM network inhibition in assay [15] is 8.6% (inactive).
Turning to `Cc1ccc(-c2noc(CN3C(C)CCCC3C)n2)cc1` (stereo not given), the viability in assay [1] was 93.5%; in [3], 93.5% (inactive); in [4], 114% (inactive); in [5] it was 89.3% (inactive); in [6] (setting [16]), 83.7%; in assay [6] (setting [17]), 89.3%. Further, the viability was 98.8% (inactive) in assay [12] and 95.9% (inactive) in assay [13]. Also, the Her2 level in assay [2] was 100% (inactive). The differential viability (reversal) in assay [6] (H69AR cells + 2 uM doxorubicin) was 5.67% (inactive). In addition, the inhibition in assay [7] was -3.73% (inactive); in assay [8], 2.33% (inactive); in assay [14] it was 0.67% (inactive). The growth inhibition in [9] is -3.56% (inactive); in assay [10], 4.79% (inactive). Further, the viability increase in [11] was 3.23% (inactive). Besides, the RAM network inhibition in assay [15] was 4.84% (inactive).
`CCCCC(NS(=O)(=O)c1ccc(OC)cc1)C(=O)O` (stereo not given): the viability is 110% in assay [1]; 110% (inactive) in [3]; 101% (inactive) in [4]; 98.4% (inactive) in assay [5]; 93.9% in assay [6] (setting [16]); 98.4% in assay [6] (setting [17]). The viability in assay [12] was 99.1% (inactive); in assay [13], 97.1% (inactive). Moreover, the Her2 level in assay [2] is 108% (inactive). In addition, in [6] (H69AR cells + 2 uM doxorubicin), the differential viability (reversal) is 4.5% (inactive). Besides, the inhibition in [7] is -0.39% (inactive); in assay [8], -4.17% (inactive); in assay [14], 1.7% (inactive). The growth inhibition was -19.3% (inactive) in [9] and -7.24% (inactive) in assay [10]. In addition, the viability increase in [11] is 0.29% (inactive). The RAM network inhibition in [15] is 3.29% (inactive).
For `CCOc1ccc(N(CC(=O)OC)S(=O)(=O)c2ccc(OC)c(OC)c2)cc1`, the viability in assay [1] was 108%; in assay [3], 108% (inactive); in assay [4], 87.2% (inactive); in assay [5], 106% (inactive); in [6] (setting [16]) it was 99.4%; in assay [6] (setting [17]), 106%. Moreover, the values for the viability in [12] and in [13] were 99.9% (inactive) and 106% (inactive), respectively. Also, the Her2 level in assay [2] was 122% (inactive). Besides, in [6] (H69AR cells + 2 uM doxorubicin), the differential viability (reversal) is 6.15% (inactive). In addition, the inhibition was 3.12% (inactive) in [7], -4.83% (inactive) in assay [8] and 0.39% (inactive) in [14]. The results for the growth inhibition in assay [9] and in assay [10] were -11.6% (inactive) and -4.04% (inactive), respectively. In [11], the viability increase is -0.96% (inactive). Further, in assay [15], the RAM network inhibition is 2.44% (inactive).
Consider `CCCOc1ccc(N2CC(C(=O)Nc3ccc4c(c3)OCO4)CC2=O)cc1` (stereo not given), for which the viability in assay [1] is 107%; in assay [3], 107% (inactive); in assay [4], 79.3% (inactive); in [5] it was 86.4% (inactive); in [6] (setting [16]), 95.4%; in assay [6] (setting [17]) it was 86.4%. In addition, the values for the viability in [12] and in assay [13] were 107% (inactive) and 102% (inactive), respectively. Moreover, in assay [2], the Her2 level is 94% (inactive). For the same compound, the differential viability (reversal) in [6] (H69AR cells + 2 uM doxorubicin) was -9.04% (inactive). Moreover, the inhibition is -4.13% (inactive) in assay [7], -1.67% (inactive) in assay [8] and 2.89% (inactive) in assay [14]. The values for the growth inhibition in assay [9] and in [10] were -11.2% (inactive) and 12.3% (inactive), respectively. For the same compound, the viability increase in assay [11] is -2.44% (inactive). The RAM network inhibition in [15] is 2.77% (inactive).
`CCOC(=O)c1c(C)n(C)c2c(C)cc(O)c(OC(C)=O)c12`: the viability in assay [1] was 93%; in assay [3], 93% (inactive); in assay [4] it was 103% (inactive); in assay [5] it was 101% (inactive); in [6] (setting [16]), 87.3%; in assay [6] (setting [17]), 101%. Also, the viability in assay [12] is 78.5% (inactive); in [13], 86.8% (inactive). The Her2 level in assay [2] is 83.5% (inactive). For the same compound, the differential viability (reversal) in [6] (H69AR cells + 2 uM doxorubicin) was 13.4% (inactive). The inhibition in assay [7] is -3.9% (inactive); in assay [8], 0.5% (inactive); in assay [14], 1.42% (inactive). For the same compound, the growth inhibition in assay [9] was -11.9% (inactive); in assay [10], -6.75% (inactive). In [11], the viability increase was -5.24% (inactive). In addition, in assay [15], the RAM network inhibition was 1.23% (inactive).
On to `Cc1ccc(-c2noc(COc3ccccc3C)n2)cc1`, for which the viability in assay [1] is 72.5%; in [3], 72.5% (inactive); in assay [4], 102% (inactive); in assay [5], 96.9% (inactive); in assay [6] (setting [16]), 86.3%; in assay [6] (setting [17]), 96.9%. The viability in assay [12] is 93% (inactive); in assay [13] it was 103% (inactive). Also, the Her2 level in assay [2] is 92% (inactive). The differential viability (reversal) in assay [6] (H69AR cells + 2 uM doxorubicin) was 10.6% (inactive). The inhibition in assay [7] is -1.2% (inactive); in assay [8] it was 1.61% (inactive); in [14], 0.065% (inactive). Besides, the growth inhibition is -13.7% (inactive) in assay [9] and -16.5% (inactive) in [10]. For the same compound, in assay [11], the viability increase was 3.84% (inactive). Besides, in assay [15], the RAM network inhibition is 0% (inactive).
As for `COc1cccc(C2CC(c3ccc(C)cc3)Nc3nc(N)nn32)c1` (stereo not given), the viability in assay [1] is 88%; in assay [3], 88% (inactive); in assay [4], 99.2% (inactive); in assay [5] it was 97.9% (inactive); in assay [6] (setting [16]), 93.9%; in [6] (setting [17]), 97.9%. The viability in assay [12] was 98.6% (inactive); in assay [13], 95.5% (inactive). In assay [2], the Her2 level was 98.5% (inactive). In addition, the differential viability (reversal) in assay [6] (H69AR cells + 2 uM doxorubicin) was 4.01% (inactive). Besides, the figures for the inhibition in [7], in assay [8] and in [14] were -0.4% (inactive), -5.9% (inactive) and 0.515% (inactive), respectively. In addition, the growth inhibition in assay [9] was -2.17% (inactive); in assay [10], 2.23% (inactive). Also, the viability increase in assay [11] was 0.54% (inactive). The RAM network inhibition in assay [15] is -0.56% (inactive).
